Records with an inconclusive call do not appear. Unmarked numbers belong to inactive results. Calls of active or inactive are those of the source. The call rests on the fitted dose curve.
On the % scale 0 is the no-effect control and ±100 the full control effect; potency means the concentration at half of the fitted maximal effect.

The target in this experiment is Thyrotropin receptor (Homo sapiens) (UniProt P16473). The experiment is described as follows: qHTS assay to identify small molecule agonists of the thyroid stimulating hormone receptor (TSHR) signaling pathway (AID 1224843). Further: nearly all actives have a fitted effect of over 45% in size. The note with it: TSHR-HEK293 cells, cAMP HTRF, agonist mode, 30 min; series mostly up to 92.4 µM; activation: at the top concentration. Put shortly: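 Screening of the Tox21 10K collection used HEK293 cells engineered with TSHR at 800 cells per well. After a 30-min room-temperature compound exposure, HTRF cAMP reagents were added and fluorescence recorded 1 h later.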
Thyrotropin receptor (Homo sapiens), sequence (P16473 whole entry, looked up): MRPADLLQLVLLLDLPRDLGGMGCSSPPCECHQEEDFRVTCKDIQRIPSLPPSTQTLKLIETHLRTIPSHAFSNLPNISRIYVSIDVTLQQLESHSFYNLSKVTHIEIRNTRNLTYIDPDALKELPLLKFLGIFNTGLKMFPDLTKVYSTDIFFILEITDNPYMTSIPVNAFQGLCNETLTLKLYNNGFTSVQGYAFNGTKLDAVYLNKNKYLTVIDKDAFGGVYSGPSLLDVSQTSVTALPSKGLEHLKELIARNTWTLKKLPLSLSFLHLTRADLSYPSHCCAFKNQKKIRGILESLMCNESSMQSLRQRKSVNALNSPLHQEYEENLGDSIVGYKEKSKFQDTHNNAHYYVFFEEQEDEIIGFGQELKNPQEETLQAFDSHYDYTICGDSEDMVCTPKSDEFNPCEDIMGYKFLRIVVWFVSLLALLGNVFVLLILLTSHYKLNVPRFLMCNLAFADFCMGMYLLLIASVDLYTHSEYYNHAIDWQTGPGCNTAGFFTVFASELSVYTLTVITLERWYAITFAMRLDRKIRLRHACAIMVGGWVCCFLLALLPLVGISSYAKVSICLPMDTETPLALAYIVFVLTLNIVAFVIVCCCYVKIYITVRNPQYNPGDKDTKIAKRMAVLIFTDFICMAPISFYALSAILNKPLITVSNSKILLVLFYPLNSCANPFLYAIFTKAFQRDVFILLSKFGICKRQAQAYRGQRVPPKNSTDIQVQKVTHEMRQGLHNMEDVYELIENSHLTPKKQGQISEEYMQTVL
(In qHTS, concentration-response curves come from the screen itself.)
Take `CCCCCCCCCCCCCCCC[N+](C)(C)CCN(Cc1ccc(OC)cc1)c1ncccn1`: the “activation” value was 0.465% [at 42.5 µM]. On the same count and under the same terms, under `O=C(Oc1cccc2cccnc12)c1ccccc1` stands -4.46% [at 42.5 µM]. As for `O=C(Nc1cccc(C(F)(F)F)c1)c1cc(Br)cc(Br)c1O`, the “activation” value was 25.3%. Consider `OCCN1CCN(CC/C=C2/c3ccccc3Sc3ccc(C(F)(F)F)cc32)CC1`, for which the “activation” value was 3.57% [at 42.5 µM]. Regarding `O=C(O)c1cc(O)c2c(c1)C(=O)c1cccc(O)c1C2=O`, the “activation” value is -0.578%. As for `N=C1N=C(N)c2cc3ccccc3cc21`, the Potency is 6.86 µM (active). For the compound `CCCCCCCCS(=O)C(C)Cc1ccc2c(c1)OCO2` (stereo not drawn), the “activation” value was -4.96%. For the compound `CCCCN1C(=O)[C@@H]([C@H](O)C2CCCCC2)NC(=O)C12CCN(Cc1ccc(Oc3ccc(C(=O)O)cc3)cc1)CC2`, the “activation” value is -4.4%.

`O=c1cc(-c2ccc(O)cc2)oc2cc(O)cc(O)c12`: the Potency entry is “inactive”. For the compound `CNCc1cc(F)ccc1Oc1ccc(Cl)c(Cl)c1`, the Potency is 54.5 µM (active). Regarding `CC(=O)S[C@@H]1CC2=CC(=O)CC[C@]2(C)[C@H]2CC[C@@]3(C)[C@@H](CC[C@@]34CCC(=O)O4)[C@H]12`, the “activation” value was 11.4%.

`Nc1ccc2c3c(cccc13)-c1ccccc1-2`: the “activation” value is -1.68%. Still for that read-out and setting: under `CCC(CN)=C(c1ccccc1)c1ccccc1` stands -13.4% [at 42.5 µM]; under `CCCCCCCCCCCCCCCC(=O)OC[C@H](O)[C@H]1OC(=O)C(O)=C1O`, 7.09%.

`C[C@@H]1C[C@H]2[C@@H]3CCC4=CC(=O)C=C[C@]4(C)[C@@]3(Cl)[C@@H](O)C[C@]2(C)[C@@]1(OC(=O)c1ccco1)C(=O)CCl`: the “activation” value is -1.96% [at 42.5 µM]. Consider `c1cc(C(c2ccc(OCC3CO3)cc2)c2ccc(OCC3CO3)cc2)ccc1OCC1CO1` (stereo not drawn), for which the “activation” value was -11.7%. As for `CCOc1nc2cccc(C(=O)OC(C)OC(=O)OC3CCCCC3)c2n1Cc1ccc(-c2ccccc2-c2nn[nH]n2)cc1` (stereo not drawn), the “activation” value is -1.8%. Turning to `CCCCN(CCCC)c1ccc(C(=O)c2ccccc2C(=O)O)c(O)c1`, the “activation” value is -13.9%.

On to `CCCC/C=C/CCCCO`, for which the “activation” value is -3.21%. As for `NC(=NCCCCCCN=C(N)/N=C(\N)Nc1ccc(Cl)cc1)/N=C(\N)Nc1ccc(Cl)cc1`, the Potency entry was “inactive”. For `CN1CCC(Nc2ncc3ncnc(Nc4ccc(F)c(Cl)c4)c3n2)CC1`, the “activation” value was -13.7% [at 42.5 µM]. With `Cc1nc(-c2ccc3c(c2)CCN(CCC2CCC(NC(=O)/C=C/c4ccc(F)cc4)CC2)CC3)no1` (stereo not drawn), the “activation” value was 2.76% [at 42.5 µM]. As to `CNC(=O)c1ccccc1`, the “activation” value was 0.0626%.

Source of the values: PubChem BioAssay (Tox21).
